According to the supplement of paper PMC4466140:

How the values were obtained:
Assay in all cases: SPOT peptide array binding signal intensity (averaged, normalized) (arbitrary units (background-subtracted, floor 0; scale differs between SH3 domains)); higher = stronger binding of the SH3 domain to the peptide
SpBzz1-D2 = molecular target: SpBzz1-D2
Outline: (§1)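 GST-fused SH3 domains from four yeast species were expressed in E. coli BL21(DE3), purified on glutathione Sepharose and incubated at 10 μg/ml overnight at 4°C in TBS-based blocking buffer on cellulose membranes carrying synthetic 15-mer peptides, with cysteines replaced by serines. Bound protein was detected with anti-GST antibody, an HRP anti-mouse secondary and luminol, then imaged and quantified with Genespotter. Binding signal is the normalized, background-subtracted spot intensity averaged over replicates, in arbitrary units that differ between domains.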

SpCyk3 = molecular target: SpCyk3
Outline: as §1

SpHof1 = molecular target: SpHof1
Outline: as §1

SpHof1-2 = molecular target: SpHof1-2
Outline: as §1

SpHof1-3 = molecular target: SpHof1-3
Outline: as §1

SpHse1 = molecular target: SpHse1
Outline: as §1

SpLsb1 = molecular target: SpLsb1
Outline: as §1

SpLsb4 = molecular target: SpLsb4
Outline: as §1

SpMyo1 = molecular target: SpMyo1
Outline: as §1

SpNbp2 = molecular target: SpNbp2
Outline: as §1

SpPex13 = molecular target: SpPex13
Outline: as §1

SpRvs167 = molecular target: SpRvs167
Outline: as §1

SpSla1-D1-D2 = molecular target: SpSla1-D1-D2
Outline: as §1

SpSla1-D3 = molecular target: SpSla1-D3
Outline: as §1

AgAbp1 = molecular target: AgAbp1
Outline: as §1

AgBbc1 = molecular target: AgBbc1
Outline: as §1

AgBem1-D1 = molecular target: AgBem1-D1
Outline: as §1

AgBzz1-D1 = molecular target: AgBzz1-D1
Outline: as §1

AgBzz1-D2 = molecular target: AgBzz1-D2
Outline: as §1

AgCyk3 = molecular target: AgCyk3
Outline: as §1

AgFus1 = molecular target: AgFus1
Outline: as §1

AgHof1 = molecular target: AgHof1
Outline: as §1

AgHse1 = molecular target: AgHse1
Outline: as §1

AgLsb1 = molecular target: AgLsb1
Outline: as §1

AgLsb4 = molecular target: AgLsb4
Outline: as §1

AgMyo5 = molecular target: AgMyo5
Outline: as §1

AgNbp2 = molecular target: AgNbp2
Outline: as §1

AgRvs167 = molecular target: AgRvs167
Outline: as §1

AgSho1 = molecular target: AgSho1
Outline: as §1

AgSla1-D1-D2 = molecular target: AgSla1-D1-D2
Outline: as §1

AgSla1-D3 = molecular target: AgSla1-D3
Outline: as §1

CaAbp1-D1 = molecular target: CaAbp1-D1
Outline: as §1

CaAbp1-D2 = molecular target: CaAbp1-D2
Outline: as §1

CaBbc1 = molecular target: CaBbc1
Outline: as §1

CaBem1-D1 = molecular target: CaBem1-D1
Outline: as §1

CaBzz1-D1 = molecular target: CaBzz1-D1
Outline: as §1

CaBzz1-D2 = molecular target: CaBzz1-D2
Outline: as §1

CaCyk3 = molecular target: CaCyk3
Outline: as §1

CaFus1 = molecular target: CaFus1
Outline: as §1

CaHof1 = molecular target: CaHof1
Outline: as §1

CaHse1 = molecular target: CaHse1
Outline: as §1

CaLsb1 = molecular target: CaLsb1
Outline: as §1

CaLsb4 = molecular target: CaLsb4
Outline: as §1

CaMyo5 = molecular target: CaMyo5
Outline: as §1

CaNbp2 = molecular target: CaNbp2
Outline: as §1

CaRvs167 = molecular target: CaRvs167
Outline: as §1

CaRvs167-3 = molecular target: CaRvs167-3
Outline: as §1

CaSho1 = molecular target: CaSho1
Outline: as §1

CaSla1-D1-D2 = molecular target: CaSla1-D1-D2
Outline: as §1

CaSla1-D3 = molecular target: CaSla1-D3
Outline: as §1

ScAbp1 = molecular target: ScAbp1
Outline: as §1

ScBbc1 = molecular target: ScBbc1
Outline: as §1

ScBem1-D1 = molecular target: ScBem1-D1
Outline: as §1

ScBzz1-D1 = molecular target: ScBzz1-D1
Outline: as §1

ScBzz1-D2 = molecular target: ScBzz1-D2
Outline: as §1

ScCyk3 = molecular target: ScCyk3
Outline: as §1

ScFus1 = molecular target: ScFus1
Outline: as §1

ScHof1 = molecular target: ScHof1
Outline: as §1

ScHse1 = molecular target: ScHse1
Outline: as §1

ScLsb1 = molecular target: ScLsb1
Outline: as §1

ScLsb2 = molecular target: ScLsb2
Outline: as §1

ScLsb3 = molecular target: ScLsb3
Outline: as §1

ScLsb4 = molecular target: ScLsb4
Outline: as §1

ScMyo3 = molecular target: ScMyo3
Outline: as §1

ScMyo5 = molecular target: ScMyo5
Outline: as §1

ScNbp2 = molecular target: ScNbp2
Outline: as §1

ScPex13 = molecular target: ScPex13
Outline: as §1

ScRvs167 = molecular target: ScRvs167
Outline: as §1

ScSho1 = molecular target: ScSho1
Outline: as §1

ScSla1-D1-D2 = molecular target: ScSla1-D1-D2
Outline: as §1

ScSla1-D3 = molecular target: ScSla1-D3
Outline: as §1

SpAbp1-D1 = molecular target: SpAbp1-D1
Outline: as §1

SpBbc1 = molecular target: SpBbc1
Outline: as §1

SpBzz1-D1 = molecular target: SpBzz1-D1
Outline: as §1

B1: unnamed (peptide)
chain: LRIKRKPVQTFFEFI
SPOT peptide array binding signal intensity (SpBzz1-D2): 0.5 | SPOT peptide array binding signal intensity (SpCyk3): 2 | SPOT peptide array binding signal intensity (SpHof1): 436 | SPOT peptide array binding signal intensity (SpHof1-2): 14 | SPOT peptide array binding signal intensity (SpHof1-3): 784 | SPOT peptide array binding signal intensity (SpHse1): 686 | SPOT peptide array binding signal intensity (SpLsb1): 4.25 | SPOT peptide array binding signal intensity (SpLsb4): 100 | SPOT peptide array binding signal intensity (SpMyo1): 4.5 | SPOT peptide array binding signal intensity (SpNbp2): 370 | SPOT peptide array binding signal intensity (SpPex13): 23.5 | SPOT peptide array binding signal intensity (SpRvs167): 32.5 | SPOT peptide array binding signal intensity (SpSla1-D1-D2): ≤ 0 | SPOT peptide array binding signal intensity (SpSla1-D3): 37

B2: unnamed (peptide)
chain: RRRIAYPFYPFKKLG
SPOT peptide array binding signal intensity (AgAbp1): 69 | SPOT peptide array binding signal intensity (AgBbc1): ≤ 0 | SPOT peptide array binding signal intensity (AgBem1-D1): 22 | SPOT peptide array binding signal intensity (AgBzz1-D1): 32.5 | SPOT peptide array binding signal intensity (AgBzz1-D2): 9 | SPOT peptide array binding signal intensity (AgCyk3): 1 | SPOT peptide array binding signal intensity (AgFus1): 337 | SPOT peptide array binding signal intensity (AgHof1): 8.75 | SPOT peptide array binding signal intensity (AgHse1): 914 | SPOT peptide array binding signal intensity (AgLsb1): 1.5 | SPOT peptide array binding signal intensity (AgLsb4): 19.5 | SPOT peptide array binding signal intensity (AgMyo5): 1.75 | SPOT peptide array binding signal intensity (AgNbp2): 124 | SPOT peptide array binding signal intensity (AgRvs167): 6.5 | SPOT peptide array binding signal intensity (AgSho1): 79 | SPOT peptide array binding signal intensity (AgSla1-D1-D2): 22 | SPOT peptide array binding signal intensity (AgSla1-D3): ≤ 0 | SPOT peptide array binding signal intensity (CaAbp1-D1): 482 | SPOT peptide array binding signal intensity (CaAbp1-D2): 238 | SPOT peptide array binding signal intensity (CaBbc1): 0.25 | SPOT peptide array binding signal intensity (CaBem1-D1): 23 | SPOT peptide array binding signal intensity (CaBzz1-D1): 21 | SPOT peptide array binding signal intensity (CaBzz1-D2): 9.5 | SPOT peptide array binding signal intensity (CaCyk3): 1 | SPOT peptide array binding signal intensity (CaFus1): 672 | SPOT peptide array binding signal intensity (CaHof1): 0.5 | SPOT peptide array binding signal intensity (CaHse1): 47.8 | SPOT peptide array binding signal intensity (CaLsb1): ≤ 0 | SPOT peptide array binding signal intensity (CaLsb4): 15 | SPOT peptide array binding signal intensity (CaMyo5): 0.25

B3: unnamed (peptide)
chain: AATTSTPPLPRRRAT
SPOT peptide array binding signal intensity (AgAbp1): 73 | SPOT peptide array binding signal intensity (AgBbc1): 800 | SPOT peptide array binding signal intensity (AgBem1-D1): ≤ 0 | SPOT peptide array binding signal intensity (AgBzz1-D1): 188 | SPOT peptide array binding signal intensity (AgBzz1-D2): 53.5 | SPOT peptide array binding signal intensity (AgCyk3): 3 | SPOT peptide array binding signal intensity (AgFus1): 5 | SPOT peptide array binding signal intensity (AgHof1): 142 | SPOT peptide array binding signal intensity (AgHse1): 21 | SPOT peptide array binding signal intensity (AgLsb1): 464 | SPOT peptide array binding signal intensity (AgLsb4): 5320 | SPOT peptide array binding signal intensity (AgMyo5): 12.5 | SPOT peptide array binding signal intensity (AgNbp2): ≤ 0 | SPOT peptide array binding signal intensity (AgRvs167): 591 | SPOT peptide array binding signal intensity (AgSho1): ≤ 0 | SPOT peptide array binding signal intensity (AgSla1-D1-D2): 6 | SPOT peptide array binding signal intensity (AgSla1-D3): ≤ 0 | SPOT peptide array binding signal intensity (CaAbp1-D1): 142 | SPOT peptide array binding signal intensity (CaAbp1-D2): 229 | SPOT peptide array binding signal intensity (CaBbc1): 1600 | SPOT peptide array binding signal intensity (CaBem1-D1): 11 | SPOT peptide array binding signal intensity (CaBzz1-D1): 520 | SPOT peptide array binding signal intensity (CaBzz1-D2): 362 | SPOT peptide array binding signal intensity (CaCyk3): 60.5 | SPOT peptide array binding signal intensity (CaFus1): 68 | SPOT peptide array binding signal intensity (CaHof1): 8.75 | SPOT peptide array binding signal intensity (CaHse1): ≤ 0 | SPOT peptide array binding signal intensity (CaLsb1): 8.5 | SPOT peptide array binding signal intensity (CaLsb4): 5270 | SPOT peptide array binding signal intensity (CaMyo5): 8 | SPOT peptide array binding signal intensity (CaNbp2): 94 | SPOT peptide array binding signal intensity (CaRvs167): 700 | SPOT peptide array binding signal intensity (CaRvs167-3): 1 | SPOT peptide array binding signal intensity (CaSho1): 7 | SPOT peptide array binding signal intensity (CaSla1-D1-D2): 906 | SPOT peptide array binding signal intensity (CaSla1-D3): ≤ 0 | SPOT peptide array binding signal intensity (ScAbp1): 109 | SPOT peptide array binding signal intensity (ScBbc1): 726 | SPOT peptide array binding signal intensity (ScBem1-D1): 3 | SPOT peptide array binding signal intensity (ScBzz1-D1): 10.5 | SPOT peptide array binding signal intensity (ScBzz1-D2): 9 | SPOT peptide array binding signal intensity (ScCyk3): 16 | SPOT peptide array binding signal intensity (ScFus1): ≤ 0 | SPOT peptide array binding signal intensity (ScHof1): 9.75 | SPOT peptide array binding signal intensity (ScHse1): 70 | SPOT peptide array binding signal intensity (ScLsb1): 232 | SPOT peptide array binding signal intensity (ScLsb2): 202 | SPOT peptide array binding signal intensity (ScLsb3): 6300 | SPOT peptide array binding signal intensity (ScLsb4): 2060 | SPOT peptide array binding signal intensity (ScMyo3): ≤ 0 | SPOT peptide array binding signal intensity (ScMyo5): ≤ 0 | SPOT peptide array binding signal intensity (ScNbp2): 20 | SPOT peptide array binding signal intensity (ScPex13): 1080 | SPOT peptide array binding signal intensity (ScRvs167): 2000 | SPOT peptide array binding signal intensity (ScSho1): ≤ 0 | SPOT peptide array binding signal intensity (ScSla1-D1-D2): 760 | SPOT peptide array binding signal intensity (ScSla1-D3): 11 | SPOT peptide array binding signal intensity (SpAbp1-D1): 16 | SPOT peptide array binding signal intensity (SpBbc1): 104 | SPOT peptide array binding signal intensity (SpBzz1-D1): 877 | SPOT peptide array binding signal intensity (SpBzz1-D2): ≤ 0 | SPOT peptide array binding signal intensity (SpCyk3): 9 | SPOT peptide array binding signal intensity (SpHof1): 178 | SPOT peptide array binding signal intensity (SpHof1-2): 78.5 | SPOT peptide array binding signal intensity (SpHof1-3): 66.5 | SPOT peptide array binding signal intensity (SpHse1): 8.25 | SPOT peptide array binding signal intensity (SpLsb1): 712 | SPOT peptide array binding signal intensity (SpLsb4): 4540 | SPOT peptide array binding signal intensity (SpMyo1): 113 | SPOT peptide array binding signal intensity (SpNbp2): 1.5 | SPOT peptide array binding signal intensity (SpPex13): 3 | SPOT peptide array binding signal intensity (SpRvs167): 1970 | SPOT peptide array binding signal intensity (SpSla1-D1-D2): 15.5 | SPOT peptide array binding signal intensity (SpSla1-D3): ≤ 0
